{"source": "PubChem BioAssay (NCI)", "note": "The panel holds about 83,000 compounds, 20% with a hit somewhere; the sample as a whole holds those more often.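 In brief: 96-well plates, 48 h treatment, single concentration, percent growth endpoint.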 The source made the active and inactive calls. The calls were made as follows: active = growth percent below 10; inactive = the rest.", "data": [{"test_system": "MDA-MB-468 breast", "test": "NCI-60 one-dose screen, 48 h (100 = growth as untreated, 0 = no growth, -100 = all killed)", "conditions": "10 µM unless noted", "values": [{"smiles": "COc1cc(/C=C\\c2cc(OC)c(OC)c(OC)c2)cc(N/C=C\\C(=O)c2c[nH]c3ccccc23)c1OC", "growth": "-55.8% (active)"}, {"smiles": "CCCCCCCC[C@@H]1N[C@@H](C(=O)OC)Cc2c1[nH]c1ccccc21", "growth": "94.3% (inactive)"}, {"smiles": "CC(=O)c1ccc2c3c(n(C)c2c1)CCCC3", "growth": "77.9% (inactive)"}, {"smiles": "CCCCCCCCCCNCCSS(=O)(=O)O", "growth": "110% (inactive)"}, {"smiles": "Cc1cc(C)on1", "growth": "98.5% (inactive)"}, {"smiles": "C/C(=C(/c1ccc(O)cc1)c1ccc(OCCN2CCCC2)cc1)c1ccccc1", "growth": "34.7% (inactive)"}, {"smiles": "COc1cccc(/C=N/NC(=S)NC2CC3CCC2C3)c1O", "note": "(stereo not given)", "growth": "68.2% (inactive)"}, {"smiles": "Cc1[nH]c(=S)[nH]c(=O)c1C", "growth": "112% (inactive)"}, {"smiles": "CCCCCCCN(CCCCCCC)C(=N)c1ccnc2ccccc12", "growth": "-83.5% (active)"}, {"smiles": "Cc1noc(C)c1-c1ccc2nc(NC(=O)[C@H]3CCN(C#N)C3)cn2c1", "growth": "57.3% (inactive)"}, {"smiles": "CCOC(=O)C(=O)CC(=O)N1C(=S)NC(=O)C1CC(C)C", "note": "(stereo not given)", "growth": "85.1% (inactive)"}, {"smiles": "O=C1/C(=C/c2ccc(F)cc2)C=C(c2ccccc2)N1CCc1ccccc1", "growth": "72.9% (inactive)"}, {"smiles": "O=C(Nc1nc2c(C(F)(F)F)cccc2s1)c1cc(Cl)ccc1O", "growth": "-10.5% (active)"}, {"smiles": "CC1(C)[C@@H](O)CC[C@]2(C)[C@H]3CC[C@@H]4[C@H]5[C@H](c6cn(-c7ccccc7)nn6)CC[C@]5(CO)CC[C@@]4(C)[C@]3(C)CC[C@@H]12", "growth": "65.4% (inactive)"}, {"smiles": "COc1cc(F)c(/C=C/c2cc(/C=C/c3cc(OC)c(OC)cc3F)n(-c3cc(F)cc(F)c3)n2)cc1OC", "growth": "-37.6% (active)"}]}]}
